This is one part of a sample in which hits are shown more often than they occur.
Tg IFNy HTS: T. gondii growth inhibition under IFN-gamma; Toxoplasma gondii growth in IFN-gamma-treated host cells; active compounds read low; activity change, negative = inhibition, % (no concentration beside the values); 69,000 compounds, 3.8% hits; AID 1259416; in the data active means activity change below about -70%, passing the limit was not always enough;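 further: host cells are HeLa cells infected with Toxoplasma gondii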
Numbers without * were called inactive.

For CC(=O)N(C)Cc1nc2ccccc2n1CCCCOc1ccccc1Cl the results were Tg IFNy HTS -40.
CCN(CC)S(=O)(=O)N1CCn2nc(C(=O)N3CCCC3)cc2C1 was read as Tg IFNy HTS -2.
For O=C(NCCc1csc(-c2ccc(Cl)cc2)n1)c1cccs1 the results were Tg IFNy HTS -79*.
Screening C(=C\c1ccccc1)/CNCc1ccco1 returned Tg IFNy HTS 3.
For CC(C)(Cc1ccc2ccccc2c1)NC[C@@H](O)COc1cccc(Cl)c1C#N the results were Tg IFNy HTS -72*.
`CC1=C(C(=O)NCCCN2CCCC2)C2(CCN(Cc3ccccc3)CC2)OC1=O` gave Tg IFNy HTS 13.
Cc1onc(-c2ccccc2)c1C(=O)N1C2CCC1CC(O)(c1cccnc1F)C2 (centres undefined) was read as Tg IFNy HTS 1.
`Cc1ccc(CN2CCC(CNC(=O)C(C)n3c4ccccc4c4cnn(C)c(=O)c43)C2)cc1` (centres undefined) gave Tg IFNy HTS -104*.
c1cncc(-c2[nH]c3ncccc3c2CN2CCSCC2)c1 was read as Tg IFNy HTS -34.
For C[C@@H]1CN([C@H](C)CO)C(=O)Cc2cc(NC(=O)C3CCCCC3)ccc2O[C@H]1CN(C)Cc1ccc(Cl)c(Cl)c1 the results were Tg IFNy HTS -72*.
`CC(C)c1nccc(C(=O)N2[C@@H]3CC[C@H]2CNC(=O)C3)n1` gave Tg IFNy HTS -1.
`CN1Cc2cncn2CC(COCC(=O)N2CCCC2)C1` (centres undefined) gave Tg IFNy HTS 1.
Screening CCN(Cc1cc(Cl)ccc1OC)C(=O)c1ccc(CO)cc1 returned Tg IFNy HTS -2.
For CCc1cc(C(=O)Cc2nc3ccccc3s2)c(O)cc1O the results were Tg IFNy HTS 96.
For O=C(Nc1ccccc1)c1cc2n(n1)CCCN(C(=O)c1csnn1)C2 the results were Tg IFNy HTS 8.
CCOC(=O)c1[nH]c(C)c(CN2CC3CCCN3C[C@@H]2C)c1C (some centres undefined) was read as Tg IFNy HTS -18.
`COc1c(C)c2c(c(O)c1C/C=C(/C)CCC(=O)O)C(=O)OC2` gave Tg IFNy HTS -77*.
`CC(=O)c1cccc(NC(=O)c2cccc(CN(C)C3CCOCC3)c2)c1` gave Tg IFNy HTS -1.
Screening CN(CCc1noc(C2CC2)n1)C(=O)c1cccc(CC2CCNCC2)c1 returned Tg IFNy HTS 8.
`CCn1nc(C(=O)N2CCC3(CC2)CN(C(C)=O)c2ccccc2N3)c2ccccc2c1=O` gave Tg IFNy HTS -30.
CCN(CC)C(=O)c1cc(=O)n(CC(=O)Nc2ccc3c(c2)OCCO3)c2ccccc12 was read as Tg IFNy HTS 13.
Screening Cn1c(CNC(=O)C2CCC2)nc2c1CN(S(=O)(=O)c1ccc(F)cc1)CC2 returned Tg IFNy HTS -16.
`Cc1ccc(-c2coc(-c3ccc(NC(=O)COc4ccccc4C)cc3)n2)c(C)c1` gave Tg IFNy HTS -2.
For O=C(C1CC2(CCNCC2)CN1)N1CCN(Cc2ccccc2)CC1 (centres undefined) the results were Tg IFNy HTS 82.
Screening Cn1cnnc1SCC(=O)Nc1cccc2nsnc12 returned Tg IFNy HTS 116.
For CN(C)C1(CNc2nccc(C3CCCC3)n2)CCOCC1 the results were Tg IFNy HTS -1.
CC1CCCN(S(=O)(=O)N(C)Cc2nnc(-c3ccccc3)o2)C1 (centres undefined) was read as Tg IFNy HTS 10.
Screening CSc1ccc(C2c3[nH]c4ccccc4c3CCN2C(=O)c2ccc(C)cc2)cc1 (centres undefined) returned Tg IFNy HTS 34.
N#Cc1cccc(CN2C[C@H](N3CCOCC3)C3OCCCC32)c1 (some centres undefined) was read as Tg IFNy HTS 3.
CC(C)NC(=O)N1Cc2cc(C(=O)NC3CCC3)nc(-c3cccc(-c4cncnc4)c3)c2[C@@H]1CCO was read as Tg IFNy HTS 5.
Screening Cn1nc(C(=O)N2CCOCC2)c2c1CN(Cc1cccs1)CC2 returned Tg IFNy HTS 6.
CC(C)(C)c1ccc(NC(=S)NCCc2ccncc2)cc1 was read as Tg IFNy HTS -12.
O=C(O)c1ccc(-c2c[nH]c3ncc(-c4ccccc4)cc23)cc1C1CCCC1 was read as Tg IFNy HTS -85*.
`Cc1ccc(C2(C(=O)NCc3nnc(-c4cnccn4)o3)CCCC2)cc1` gave Tg IFNy HTS 164.
For COCCN1C(=O)CCc2cc(NS(=O)(=O)c3ccc(F)cc3)ccc21 the results were Tg IFNy HTS 24.
`CN(C)C1CCCN(C(=O)CCc2ccccc2Cl)CC1` (centres undefined) gave Tg IFNy HTS 4.
For COc1cccc(C#Cc2ccc3c(c2)O[C@H](CN(C)C(=O)CN2CCOCC2)[C@@H](C)CN([C@H](C)CO)S3(=O)=O)c1 the results were Tg IFNy HTS -6.
Screening c1ccc2ncc(-c3nccs3)cc2c1 returned Tg IFNy HTS 101.
`C[C@@H]1CCCCO[C@@H](CN(C)Cc2ccc(Cl)c(Cl)c2)[C@H](C)CN([C@H](C)CO)C(=O)c2cc(NS(=O)(=O)c3cccs3)ccc2O1` gave Tg IFNy HTS -54.
Screening CCc1ncnc2c1CCN(C(=O)c1ccc3[nH]ccc3c1)CC2 returned Tg IFNy HTS 0.
Screening C=CCN(Cc1ccccc1OC)C(=O)C1CCN(C(C)=O)CC1 returned Tg IFNy HTS 4.
Screening CCO[C@H]1CCN(C(=O)C2CC=CC2)[C@H]1Cc1ccncc1 returned Tg IFNy HTS -11.
For COc1ccccc1C(=O)NCCc1csc(-c2cccc(F)c2)n1 the results were Tg IFNy HTS -78*.
Screening CCC(C)Nc1nc(-c2nnc(-c3cccc(C)c3)o2)nc2ccccc12 (centres undefined) returned Tg IFNy HTS -60.
Screening CCCCN(CCCNC(=O)C1=C(C)C(=O)OC12CCN(Cc1ccccc1)CC2)Cc1ccccc1 returned Tg IFNy HTS -9.
Cc1ccc(Nc2ccc(C(=O)N3CCCCC3)cn2)cc1 was read as Tg IFNy HTS 312.
`CN1CCN(C2Cc3ccccc3Sc3ccc(Cl)cc32)CC1` (centres undefined) gave Tg IFNy HTS -82*.
For CC(=O)O[C@]1(C(C)=O)CC[C@H]2[C@@H]3C=CC4=CC(=O)CC[C@]4(C)[C@H]3CC[C@@]21C the results were Tg IFNy HTS 14.
For COc1cccc(CNC(=O)c2nc3c(s2)CCN(C(C)=O)CC3)c1 the results were Tg IFNy HTS 22.
For OC(CSc1cccs1)CN1CCN(C(c2ccccc2)c2ccccc2)CC1 (centres undefined) the results were Tg IFNy HTS -94*.
Cc1nn(Cc2nc(-c3ccc(NC(=O)c4ccc(F)cc4)cc3)oc2C)c(C)c1C was read as Tg IFNy HTS 112.
`CCN1c2cc(C)ccc2-n2cccc2C12CCN(S(=O)(=O)c1ccc(C)cc1)CC2` gave Tg IFNy HTS -86*.
Cc1c(C)n(C2CCCC2)c2ncnc(OC3CCN(C(=O)Cc4ccsc4)CC3)c12 was read as Tg IFNy HTS -80*.
Screening O=C(NCc1cc(F)cc(F)c1)c1c(O)c2cccnc2n(-c2ccc(F)cc2)c1=O returned Tg IFNy HTS 192.
`COc1ccc2c(c1)C=C(CN1CCC(C3Nc4ccccc4S(=O)(=O)N3)CC1)CO2` (centres undefined) gave Tg IFNy HTS 19.
Screening CCS(=O)(=O)N1CCN(c2ccc(Nc3ncc(C(N)=O)c(NC4CC4)n3)cc2)CC1 returned Tg IFNy HTS -65.
For C[C@@H]1CN([C@H](C)CO)C(=O)c2cc(C#Cc3ccccc3)cnc2O[C@@H]1CN(C)C(=O)c1ccccc1 the results were Tg IFNy HTS 17.

Compound activity: PubChem BioAssay, Broad Institute
